According to article PMC5913336, “True equilibrium measurement of transcription factor-DNA binding affinities using automated polarization microscopy”:

Tests used:
Test in all cases: FP; 33 mM phosphate pH 7.0, 90 mM NaCl, 0.01% Tween 20, 0.1 mM DTT, 0.5% agarose; room temperature
Gsc = Gsc (Drosophila melanogaster, UniProt P54366 267-356); settings: tags: N-GST (pGEX-6P-1, kept); dsDNA, one strand shown
Optix = target: T1, Optix (Drosophila melanogaster, UniProt Q95RW8 139-229); settings: tags: N-GST (pGEX-6P-1, kept); dsDNA, one strand shown
T1 sequence: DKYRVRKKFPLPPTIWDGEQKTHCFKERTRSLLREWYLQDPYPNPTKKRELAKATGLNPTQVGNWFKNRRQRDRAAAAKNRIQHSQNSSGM

Ttk-PF = Ttk-PF (Drosophila melanogaster, UniProt P17789 499-564); settings: dsDNA, one strand shown
Cic = Cic (Drosophila melanogaster, UniProt Q9U1H0 483-565); settings: tags: N-GST (pGEX-6P-1, kept); dsDNA, one strand shown
Zelda = target: T2, Zelda (Drosophila melanogaster, UniProt Q9VWC6 1319-1447); settings: tags: N-GST (pGEX-6P-1, kept); dsDNA, one strand shown
T2 sequence: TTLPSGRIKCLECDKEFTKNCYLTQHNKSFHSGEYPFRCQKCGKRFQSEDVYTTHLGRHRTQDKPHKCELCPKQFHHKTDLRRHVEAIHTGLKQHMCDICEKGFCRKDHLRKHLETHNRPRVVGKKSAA

Chain of Gsc (P54366 267-356): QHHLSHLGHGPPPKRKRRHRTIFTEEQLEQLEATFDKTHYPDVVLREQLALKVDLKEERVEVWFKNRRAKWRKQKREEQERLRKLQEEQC

TATTAATCCGAT
binding signal (Gsc): 2.48 Kd / Kd of best base at the position

AATTAATACGAT
binding signal (Gsc): 9.77 Kd / Kd of best base at the position

AATTTATCCGAT
binding signal (Gsc): 12.6 Kd / Kd of best base at the position

AGAGCGATAGCT
binding signal (Optix): 6.46 Kd / Kd of best base at the position

ATTTAATCCGAT
binding signal (Gsc): 3.67 Kd / Kd of best base at the position

AATTAACCCGAT
binding signal (Gsc): 13.1 Kd / Kd of best base at the position

AGAGTGATAGCT
Kd (Optix): ~5 nM

AATTAATCCGGT
binding signal (Gsc): 1.99 Kd / Kd of best base at the position

AGTTAATCCGAT
binding signal (Gsc): 4.01 Kd / Kd of best base at the position

AATAAATCCGAT
binding signal (Gsc): 8.9 Kd / Kd of best base at the position

AATTAATCCGTT
binding signal (Gsc): 1.04 Kd / Kd of best base at the position

AATCAATCCGAT
binding signal (Gsc): 23.5 Kd / Kd of best base at the position

AATTATTCCGAT
binding signal (Gsc): 24.5 Kd / Kd of best base at the position

AAATAATCCGAT
binding signal (Gsc): 4.25 Kd / Kd of best base at the position

GATTAATCCGAT
binding signal (Gsc): 1.37 Kd / Kd of best base at the position

AATTGATCCGAT
binding signal (Gsc): 12.6 Kd / Kd of best base at the position

AATTACTCCGAT
binding signal (Gsc): 24.4 Kd / Kd of best base at the position

AATTAAACCGAT
binding signal (Gsc): 9.22 Kd / Kd of best base at the position

AATTAATTCGAT
binding signal (Gsc): 3.3 Kd / Kd of best base at the position

AATTAATCCGCT
binding signal (Gsc): 3.18 Kd / Kd of best base at the position

AATTCATCCGAT
binding signal (Gsc): 36.4 Kd / Kd of best base at the position

AATTAATCCAAT
binding signal (Gsc): 1.29 Kd / Kd of best base at the position

AATTAATCCGAG
binding signal (Gsc): 1.56 Kd / Kd of best base at the position

AATTAATCGGAT
binding signal (Gsc): 3.62 Kd / Kd of best base at the position

AATTAATCTGAT
binding signal (Gsc): 1.95 Kd / Kd of best base at the position

AATTAATCCGAA
binding signal (Gsc): 1.15 Kd / Kd of best base at the position

AAGTAATCCGAT
binding signal (Gsc): 4.46 Kd / Kd of best base at the position

AATTAGTCCGAT
binding signal (Gsc): 10.6 Kd / Kd of best base at the position

AATGAATCCGAT
binding signal (Gsc): 42.9 Kd / Kd of best base at the position

TCGCCCGGATAAC
binding signal (Ttk-PF): > 208 Kd / Kd of best base at the position

CGTGGAATGGGGT
binding signal (Cic): 17.5 Kd / Kd of best base at the position

AATTTCAGTTACC
binding signal (Zelda): 9.11 Kd / Kd of best base at the position

AATTTCAGGAACC
binding signal (Zelda): 19.3 Kd / Kd of best base at the position

AATTTCATGTACC
binding signal (Zelda): 12.8 Kd / Kd of best base at the position

GATTTCAGGTACC
binding signal (Zelda): 2.27 Kd / Kd of best base at the position

AATGTCAGGTACC
binding signal (Zelda): 1.84 Kd / Kd of best base at the position

AATTTTAGGTACC
binding signal (Zelda): 4.6 Kd / Kd of best base at the position

AACTTCAGGTACC
binding signal (Zelda): 1.86 Kd / Kd of best base at the position

AATTTCAGGTAGC
binding signal (Zelda): 1.01 Kd / Kd of best base at the position

AATTTCAGGTACT
binding signal (Zelda): 2.11 Kd / Kd of best base at the position

AATTTCAGGTATC
binding signal (Zelda): 2.16 Kd / Kd of best base at the position

AGTTTCAGGTACC
binding signal (Zelda): 2.05 Kd / Kd of best base at the position

AATTTCAGGTACA
binding signal (Zelda): 2.29 Kd / Kd of best base at the position

AATTTCACGTACC
binding signal (Zelda): 11.7 Kd / Kd of best base at the position

AAATTCAGGTACC
binding signal (Zelda): 1.56 Kd / Kd of best base at the position

AATTCCAGGTACC
binding signal (Zelda): 1.28 Kd / Kd of best base at the position

AATTTCAAGTACC
binding signal (Zelda): 8.76 Kd / Kd of best base at the position

AATTTCTGGTACC
binding signal (Zelda): 19.2 Kd / Kd of best base at the position

AATATCAGGTACC
binding signal (Zelda): 1.65 Kd / Kd of best base at the position

AATTTCGGGTACC
binding signal (Zelda): 7.8 Kd / Kd of best base at the position

AATTTCAGGTGCC
binding signal (Zelda): 9.55 Kd / Kd of best base at the position

AATCTCAGGTACC
binding signal (Zelda): 1.8 Kd / Kd of best base at the position

AATTTGAGGTACC
binding signal (Zelda): 17.6 Kd / Kd of best base at the position

AATTTCAGATACC
binding signal (Zelda): 12.3 Kd / Kd of best base at the position

AATTACAGGTACC
binding signal (Zelda): 1.77 Kd / Kd of best base at the position

AATTTAAGGTACC
binding signal (Zelda): 17.1 Kd / Kd of best base at the position

AATTTCAGGTACG
binding signal (Zelda): 2.98 Kd / Kd of best base at the position

AATTTCAGGTCCC
binding signal (Zelda): 10.1 Kd / Kd of best base at the position

AAGTTCAGGTACC
binding signal (Zelda): 1.72 Kd / Kd of best base at the position

TATTTCAGGTACC
binding signal (Zelda): 1.83 Kd / Kd of best base at the position
